Test results reported in PubChem BioAssay AID1159580 (chemical genetic matrix, 2015).
Several values for one entry are separate records, joined by “and”; a condition that tells them apart may be missing. Equal values may be shown once. Among all 5,500 compounds or so, about 2,000 (36%) were called active. Not shown: some 18% with an inconclusive outcome. Rule as the data show it: active = normalized growth mostly below about 0.91 (no sharp cut-off); inconclusive = no clear call, values can overlap the other calls; inactive = mostly above about 0.92. The list shows a part of the results.

Experiment: chemical genetic growth profiling, strain panel (AID 1159580);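 also: tested at 20 µM; growth read once vehicle control cultures reached saturation at 30 °C; 1 = growth at the plate median or of vehicle wells; lower values mean less growth of the strain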
Settings: growth OD
[1] = S. cerevisiae deletion strains, locus YBR021W, strain FUR4, stronger effect = lower value
[2] = S. cerevisiae deletion strains, locus YBR229C, strain ROT2, stronger effect = lower value
[3] = S. cerevisiae deletion strains, locus YCL029C, strain bik1, stronger effect = lower value
[4] = S. cerevisiae deletion strains, locus YDL035C, strain GPR1, stronger effect = lower value
[5] = S. cerevisiae deletion strains, locus YDL074C, strain BRE1, stronger effect = lower value
[6] = S. cerevisiae deletion strains, locus YDL101C, strain DUN1, stronger effect = lower value
[7] = S. cerevisiae deletion strains, locus YDL185W, strain tfp1, stronger effect = lower value
[8] = S. cerevisiae deletion strains, locus YDL192W, strain arf1, stronger effect = lower value
[9] = S. cerevisiae deletion strains, locus YDR101C, strain arx1, stronger effect = lower value
[10] = S. cerevisiae deletion strains, locus YDR162C, strain NBP2, stronger effect = lower value
[11] = S. cerevisiae deletion strains, locus YDR318W, strain mcm21, stronger effect = lower value
[12] = S. cerevisiae deletion strains, locus YDR388W, stronger effect = lower value
[13] = S. cerevisiae deletion strains, locus YDR502C, strain sam2, stronger effect = lower value
[14] = S. cerevisiae deletion strains, locus YER110C, stronger effect = lower value
[15] = S. cerevisiae deletion strains, locus YER155C, strain BEM2, stronger effect = lower value
[16] = S. cerevisiae deletion strains, locus YER167W, strain BCK2, stronger effect = lower value
[17] = S. cerevisiae deletion strains, locus YGL078C, strain dbp3, stronger effect = lower value
[18] = S. cerevisiae deletion strains, locus YGL086W, strain mad1, stronger effect = lower value
[19] = S. cerevisiae deletion strains, locus YGL248W, strain PDE1, stronger effect = lower value
[20] = S. cerevisiae deletion strains, locus YGR135W, strain pre9, stronger effect = lower value
[21] = S. cerevisiae deletion strains, locus YGR252W, strain gcn5, stronger effect = lower value
[22] = S. cerevisiae deletion strains, locus YHR030C, strain SLT2, stronger effect = lower value
[23] = S. cerevisiae deletion strains, locus YHR079C, strain IRE1 (second series), stronger effect = lower value
[24] = S. cerevisiae deletion strains, locus YHR094C, strain hxt1, stronger effect = lower value
[25] = S. cerevisiae deletion strains, locus YHR129C, strain ARP1, stronger effect = lower value
[26] = S. cerevisiae deletion strains, locus YHR200W, strain rpn10, stronger effect = lower value
[27] = S. cerevisiae deletion strains, locus YIL066C, strain RNR3, stronger effect = lower value
[28] = S. cerevisiae deletion strains, locus YIL073C, strain SPO22, stronger effect = lower value
[29] = S. cerevisiae deletion strains, locus YIL125W, strain kgd1, stronger effect = lower value
[30] = S. cerevisiae deletion strains, locus YIR030C, strain dcg1, stronger effect = lower value
[31] = S. cerevisiae deletion strains, locus YJL095W, strain BCK1, stronger effect = lower value
[32] = S. cerevisiae deletion strains, locus YJL134W, strain LCB3, stronger effect = lower value
[33] = S. cerevisiae deletion strains, locus YJL168C, strain set2, stronger effect = lower value
[34] = S. cerevisiae deletion strains, locus YJL187C, strain SWE1 (second series), stronger effect = lower value
[35] = S. cerevisiae deletion strains, locus YKL009W, strain mrt4, stronger effect = lower value
[36] = S. cerevisiae deletion strains, locus YKL068W, stronger effect = lower value
[37] = S. cerevisiae deletion strains, locus YKL085W, strain MDH1 (second series), stronger effect = lower value
[38] = S. cerevisiae deletion strains, locus YKL085W, strain MDH1, stronger effect = lower value
[39] = S. cerevisiae deletion strains, locus YKR001C, strain vps1, stronger effect = lower value
[40] = S. cerevisiae deletion strains, locus YLR039C, strain RIC1, stronger effect = lower value
[41] = S. cerevisiae deletion strains, locus YLR058C, strain SHM2, stronger effect = lower value
[42] = S. cerevisiae deletion strains, locus YLR102C, strain apc9, stronger effect = lower value
[43] = S. cerevisiae deletion strains, locus YLR262C, strain YPT6, stronger effect = lower value
[44] = S. cerevisiae deletion strains, locus YLR268W, strain sec22, stronger effect = lower value
[45] = S. cerevisiae deletion strains, locus YLR371W, strain rom2, stronger effect = lower value
[46] = S. cerevisiae deletion strains, locus YLR418C, strain cdc73, stronger effect = lower value
[47] = S. cerevisiae deletion strains, locus YML016C, strain PPZ1, stronger effect = lower value
[48] = S. cerevisiae deletion strains, locus YML032C, strain rad52, stronger effect = lower value
[49] = S. cerevisiae deletion strains, locus YML124C, strain tub3, stronger effect = lower value
[50] = S. cerevisiae deletion strains, locus YMR078C, strain ctf18, stronger effect = lower value
[51] = S. cerevisiae deletion strains, locus YMR223W, strain ubp8, stronger effect = lower value
[52] = S. cerevisiae deletion strains, locus YMR307W, strain GAS1, stronger effect = lower value
[53] = S. cerevisiae deletion strains, locus YNL067W, strain RPL9B, stronger effect = lower value
[54] = S. cerevisiae deletion strains, locus YNL233W, strain BNI4, stronger effect = lower value
[55] = S. cerevisiae deletion strains, locus YNL250W, strain rad50, stronger effect = lower value
[56] = S. cerevisiae deletion strains, locus YNL271C, strain bni1, stronger effect = lower value
[57] = S. cerevisiae deletion strains, locus YNL298W, strain CLA4, stronger effect = lower value
[58] = S. cerevisiae deletion strains, locus YNL307C, strain MCK1, stronger effect = lower value
[59] = S. cerevisiae deletion strains, locus YNR052C, strain pop2, stronger effect = lower value
[60] = S. cerevisiae deletion strains, locus YOL012C, strain htz1
[61] = S. cerevisiae deletion strains, locus YOL147C, strain pex11, stronger effect = lower value
[62] = S. cerevisiae deletion strains, locus YOR061W, strain CKA2, stronger effect = lower value
[63] = S. cerevisiae deletion strains, locus YOR069W, strain VPS5, stronger effect = lower value
[64] = S. cerevisiae deletion strains, locus YOR136W, strain idh2, stronger effect = lower value
[65] = S. cerevisiae deletion strains, locus YOR144C, strain elg1, stronger effect = lower value
[66] = S. cerevisiae deletion strains, locus YOR184W, strain ser1, stronger effect = lower value
[67] = S. cerevisiae deletion strains, locus YOR316C, strain cot1, stronger effect = lower value
[68] = S. cerevisiae deletion strains, locus YPR119W, strain clb2, stronger effect = lower value
[69] = S. cerevisiae deletion strains, locus YPR141C, strain kar3, stronger effect = lower value
[70] = S. cerevisiae deletion strains, locus YPR163C, strain tif3, stronger effect = lower value
[71] = S. cerevisiae deletion strains, locus YPR167C, strain met16, stronger effect = lower value
[72] = S. cerevisiae deletion strains, strain wtn01, stronger effect = lower value

Measured: normalized growth

C[C@]12[C@H](O)CC3C(CC[C@@H]4C[C@@H](O)CC[C@]34C)[C@@]1(O)CC[C@@H]2C1=CC(=O)OC1 (stereo partly drawn)
inactive: [1] 1.05 | [2] 1.01 | [3] 0.992 | [4] 1.07 | [5] 1.07 | [6] 1.01 | S. cerevisiae deletion strains, locus YDL134C, strain PPH21, stronger effect = lower value 0.997 | [7] 0.987 | [8] 1 | [9] 1.01 | [10] 1.01 | [11] 0.999 | [12] 0.976 | [13] 0.971 | [14] 0.974 | [15] 0.998 | [16] 1.02 | [17] 0.979 | [18] 0.983 | [19] 1.01 | S. cerevisiae deletion strains, locus YGR078C, strain PAC10, stronger effect = lower value 1.01 | [20] 0.941 | [21] 0.923 | [22] 1.01 and 1 | [23] 0.98 | S. cerevisiae deletion strains, locus YHR079C, strain IRE1, stronger effect = lower value 0.993 | [24] 0.976 | [25] 1.01 | [26] 0.968 | [27] 1.04 | [28] 1 | [29] 0.984 | [30] 0.986 | [31] 0.999 and 0.994 | [32] 1.01 | [33] 0.994 | [34] 1.01 | S. cerevisiae deletion strains, locus YJR066W, strain TOR1, stronger effect = lower value 0.903 | [35] 1.02 | [36] 0.994 | [37] 0.975 | [38] 0.975 | [39] 1.01 | [40] 1.05 | [41] 1.02 | [42] 0.982 | S. cerevisiae deletion strains, locus YLR113W, strain HOG1, stronger effect = lower value 1.03 | [43] 1.09 | [44] 1.01 | S. cerevisiae deletion strains, locus YLR342W, strain FKS1 (second series), stronger effect = lower value 1.05 | [45] 0.996 | [46] 0.955 | [47] 1.02 | [48] 0.998 | [49] 0.986 | [50] 0.979 | [51] 0.974 | [52] 1.13 | [53] 0.99 | S. cerevisiae deletion strains, locus YNL153C, strain GIM3, stronger effect = lower value 1 | S. cerevisiae deletion strains, locus YNL183C, strain NPR1, stronger effect = lower value 0.924 | [54] 1 | [55] 0.974 | [56] 0.991 | [57] 1.01 | [58] 0.977 | [59] 0.965 | [60] 0.887 | [61] 0.99 | [62] 1.04 | [63] 1.01 | [64] 0.952 | [65] 0.987 | [66] 1.03 | S. cerevisiae deletion strains, locus YOR231W, strain MKK1, stronger effect = lower value 1 | [67] 0.982 | S. cerevisiae deletion strains, locus YPL256C, strain CLN2, stronger effect = lower value 0.982 | [68] 0.985 | [69] 0.983 | [70] 0.988 | [71] 0.984 | [72] 0.998 | S. cerevisiae strains, strain wild type, stronger effect = lower value 1.03

C[C@]12CC[C@@H](O)C[C@H]1CCc1ccccc12
inactive: [1] 0.967 | [2] 1.01 | [3] 1 | [4] 1.01 | [5] 1.04 | [6] 1.01 | [7] 1.01 | [8] 0.999 | [9] 1.01 | [10] 1.04 | [11] 1 | [12] 1.01 | [13] 0.989 | S. cerevisiae deletion strains, locus YEL061C, strain CIN8, stronger effect = lower value 1.02 | [14] 0.999 | [15] 1.01 | [16] 1.02 | [17] 0.966 | [18] 0.989 | [19] 1 | [20] 0.992 | [21] 0.94 | [22] 1.02 | [23] 0.997 | [24] 0.999 | [25] 1.02 | [26] 1.01 | [27] 1.05 | [28] 1.04 | [29] 0.996 | [30] 1.01 | [31] 1 | [32] 1.02 | [33] 1 | [34] 1 | [35] 1.01 | [36] 1.01 | [37] 1.02 | [38] 1.02 | [39] 0.977 | [40] 0.918 | [41] 1.02 | [42] 1 | [43] 0.968 | [44] 1 | [45] 1.04 | [46] 0.973 | [47] 1.02 | [48] 0.99 | [49] 1 | [50] 1 | [51] 0.985 | [52] 1.07 | [53] 1 | [54] 1.01 | [55] 1.04 | [56] 1.01 | [57] 0.989 | [58] 1 | [59] 0.987 | S. cerevisiae deletion strains, locus YOL006C, strain TOP1, stronger effect = lower value 1.09 | [60] 1.06 | [61] 1.01 | [62] 1.03 | [63] 1.02 | [64] 0.995 | [65] 1 | [66] 0.978 | [67] 1 | S. cerevisiae deletion strains, locus YPL241C, strain CIN2, stronger effect = lower value 1.02 | [68] 1 | [69] 1.02 | [70] 1 | [71] 0.997 | [72] 0.99
